# Dicer processing: blocks human Dicer maturation of pre-miR-21 | Q9UPY3 | cat-ELCCA pre-miR-21 Dicer processing, chemiluminescence; stronger effect = higher value | z-score at 25 µM | 47,000 compounds, 6% hits | AID 1347074; in the data active = z-score above about 3, passing the limit was not always enough;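 note: higher signal means more uncleaved substrate so more Dicer inhibition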
# A number is an active result; i = inactive. Shown is part of a subset that was picked to be rich in hits.
SMILES,Dicer processing
Cc1ccc(-c2nn(CC(=O)c3ccccc3)c(=O)c3ccccc23)cc1,i
C=CCC1(O)CC(c2ccccc2)NC(c2ccccc2)C1CC (configuration not stated),i
CCOC(=O)C1=C(C)Nc2nc3ccccc3n2C1/C=C/c1ccccc1 (configuration not stated),3.83
O=C(Cn1c(=O)sc2ccccc21)Nc1nccs1,i
CCOC(=O)C(=CNc1cc(C(F)(F)F)cc(C(F)(F)F)c1)C(=O)OCC,i
Cc1cccc2c1N(CC(C)C)C(=O)C2=O,i
CC(C(c1cccs1)c1c(N)n(C)c(=O)n(C)c1=O)[N+](=O)[O-] (configuration not stated),i
O=C(O)c1cccnc1SC1CC(=O)N(c2ccccc2Cl)C1=O (configuration not stated),i
O=C(c1cccc(Cl)c1)c1cc2cc([N+](=O)[O-])ccc2o1,i
COc1ccc2c(c1)C(C)=CC(C)(C)N2C(=O)CSc1nnc(C)s1,i
COc1cc(OC)c(C(F)(F)F)cc1NCN1C(=O)CCC1=O,i
CC(C)(C)C1=CC=Nn2cnnc2S1,i
Clc1ccc(-c2cc3ccccc3[nH]2)cc1,i
N#C/C(=C\N1CCc2ccccc21)S(=O)(=O)c1ccc(Cl)cc1,i
NC(=O)NS(=O)(=O)c1ccc(N)cc1,i
O=S(=O)(CS(=O)(=O)Oc1cc(Cl)cc(Cl)c1)Oc1cc(Cl)cc(Cl)c1,i
O=C(Oc1ccc(Cl)cc1)c1cscc1Sc1ccc(Cl)cc1,i
COc1ccccc1N1CCN(S(=O)(=O)c2ccc3[nH]c(=O)[nH]c3c2)CC1,3
Cc1cc2nccc(-c3ccc(Cl)cc3)n2n1,i
COc1cccc(C2Sc3ccccc3NC3=C2C(=O)c2ccccc23)c1 (configuration not stated),i
C/C(=N\NC(=O)c1ccc(Cl)cc1)c1ccccc1O,33
S=c1[nH]nc(Nc2ccc(Br)cc2Cl)s1,i
CC(C)(C)NS(=O)(=O)c1ccc2c(c1)oc(=O)c1cc(S(=O)(=O)NC(C)(C)C)ccc12,i
Fc1cc(Cl)ccc1CSc1nc2ncccc2[nH]1,i
Cn1cnc2cc(NCc3ccco3)ccc21,4.86
SMILES,Dicer processing
CCc1c(C)nc(N2CCN(Cc3ccc4c(c3)OCO4)CC2)[nH]c1=O,3.9
O=C(CC1SC(=Nc2ccccc2)NC1=O)Nc1ccccc1Cl (configuration not stated),i
C[C@@H]1NC(=O)NC1=O,i
CCc1ccc(-c2nnc(-c3ccc(Cl)cc3)o2)cc1,3.3
CC(C)(C)NC(=O)NC(=O)c1ccc(Oc2ccc(C(F)(F)F)cc2[N+](=O)[O-])cc1,3.76
Cn1c(=O)c2c(nc(NC3CCCCC3)n2CC(O)COc2ccccc2)n(C)c1=O (configuration not stated),i
Cc1ccc(C2C3=C(Nc4c2c(=O)n(C)c(=O)n4C)c2ccccc2C3=O)cc1 (configuration not stated),i
Cc1cccc(-c2nnc(N)s2)c1,4.38
CC(C)(C)n1nc(C2CC2)c(Br)c1NC(=O)c1ccccc1Cl,i
O=C(NCc1ccc2c(c1)OCO2)N1CCOCC1,i
CN(C)c1ccc(/C=C/C2=Nc3ccccc3C2(C)C)cc1,i
Cn1c(-c2ccc(Br)cc2)cnc1NCc1ccc(F)cc1,3.1
CC(=O)c1sc2sc(C(=O)O)c(C)c2c1C,i
COc1ccc2c(c1)CCc1sc(NC(C)=O)nc1-2,3.45
N#CCSc1nnc(NC(=O)c2ccccc2)s1,i
N#Cc1c(-c2ccco2)nc(SCC(=O)Nc2ccccc2Cl)[nH]c1=O,i
Cc1c(C(=O)c2ccc(Cl)cc2)oc2c(Cl)cc(Cl)cc12,i
CN(C)N1C(=O)c2cccc3cccc(c23)C1=O,i
O=C1CS/C(=N/N=C/c2ccn[nH]2)N1,i
COc1ccc(CN2CN=C(Nc3nc(C)c4ccc(C)cc4n3)NC2)cc1,i
COC(=O)C1=C(C)NC2=C(C(=O)CC(C)(C)C2)C1c1cc2c(cc1Br)OCO2 (configuration not stated),i
O=C(O)CC(CC(=O)O)c1ccc(Cl)cc1Cl,i
COc1cc(OC)cc(-c2nc3n(n2)C(c2ccc(F)cc2)C2=C(CC(C)(C)CC2=O)N3)c1 (configuration not stated),i
CCSc1nc2c(c(=O)n(C)c(=O)n2C)n1Cc1ccccc1C,i
Cn1c(=O)c2c(ncn2CC(=O)N2CCCCC2)n(C)c1=O,i
SMILES,Dicer processing
Cc1ccc(OCC(=O)NNC(=O)NC(=O)c2ccccc2Cl)c2c1CCC2,i
O=C(Nc1nn[nH]n1)C1(c2ccccc2)CCCC1,i
O=C(CSc1nnc2ccccn12)Nc1cccc(-c2nc3ccccc3s2)c1,i
Cc1ccc(C)c(-c2nc3ccc(N)cc3[nH]2)c1,i
Cn1c(=O)c2c(O)c(C=NCc3cccnc3)c(=O)n(C)c2n(C)c1=O,i
Nc1nnc(-c2ccc(Cl)cc2)s1,8.65
CC(C)NC(=O)Oc1noc2cc(Cl)ccc12,i
NC(=O)C1CCN(C(=S)NC2CC3C=CC2C3)CC1 (configuration not stated),i
O=C(CSc1nc(-c2ccc(F)cc2)cc(C(F)(F)F)n1)NCCCn1ccnc1,i
N#Cc1c(-c2ccc(Cl)cc2)[nH]c(SCc2ccccc2)nc1=S,3.5
S=C(NCc1cccnc1)c1ccccc1,i

# High-throughput results from PubChem.
